The full list was thinned out, with hits kept by preference.
CHX counter – Cycloheximide Counterscreen for Small Molecule Inhibitors of Shiga Toxin. cell reporter, cycloheximide protein synthesis inhibition counterscreen. AID 2314, 2010. max response, %. 300,000 compounds, 12% hits; in the data active means max response mostly above about 13%, no sharp cut-off; inactive means mostly below about 14%; further: read at 38.3 µM for the half of the compounds with a filed dose; 0% is about no effect
AmpC no deterg – qHTS Inhibitors of AmpC Beta-Lactamase (assay without detergent). P00811. AmpC nitrocefin hydrolysis, absorbance 480 nm, 0.0001% Triton. Potency, µM (highest dose often 57.1 µM), for inactives: at the top dose activity change, negative = inhibition, actives largely listed as inhibitors. 330,000 compounds, 0.52% hits. AID 485341, 2010;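 further: potency means the concentration at half of the fitted maximal effect; plate controls were no compound for no effect and no enzyme for full effect; nearly all actives have a fitted effect of over 20% in size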
Target sequence (P00811 whole entry, looked up): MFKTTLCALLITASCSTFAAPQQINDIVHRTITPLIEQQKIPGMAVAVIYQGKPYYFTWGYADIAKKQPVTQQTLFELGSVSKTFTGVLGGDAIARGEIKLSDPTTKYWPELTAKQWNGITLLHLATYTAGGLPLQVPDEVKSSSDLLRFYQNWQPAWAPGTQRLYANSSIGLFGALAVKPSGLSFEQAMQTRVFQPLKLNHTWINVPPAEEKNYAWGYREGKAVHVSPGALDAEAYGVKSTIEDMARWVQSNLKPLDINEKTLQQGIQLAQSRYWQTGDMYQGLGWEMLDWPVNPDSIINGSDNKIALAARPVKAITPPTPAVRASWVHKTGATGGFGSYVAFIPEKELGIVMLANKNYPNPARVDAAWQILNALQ
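AmpC (5.3 nM in the dispensed reagent) in 20 mM phosphate pH 7.0 with 0.01% (detergent screen) or 0.0001% Triton X-100 was preincubated with compounds for 15 min at room temperature. Nitrocefin was then added from an 800 uM solution, and hydrolysis was followed at 480 nm.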
SARS PLP yeast – qHTS of Yeast-based Assay for SARS-CoV PLP; S. cerevisiae expressing SARS-CoV PLpro, growth rescue; Potency, µM (series often up to 32.9 µM), for inactives: at the highest dose activity, positive = growth rescue, usual class: activators; 330,000 compounds, 0.19% hits; AID 485353, 2010; calls by dose curve; further: potency means the concentration at half of the fitted maximal effect; 0% is about no effect; nearly all actives have a fitted effect of over 55% in size
AMA1-RON2 inh – qHTS for Inhibitors of AMA1-RON; Towards Development of Antimalarial Drug Lead: Primary Screen. 360,000 compounds, 0.2% hits. AlphaScreen AMA1-biotinylated RON2 peptide binding. Potency, µM (titrated, usually from 58.2 µM), for the others: at the top dose activity change, negative = inhibition, hits mostly inhibitors;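 further: potency means the concentration at half of the fitted maximal effect; 0% = vehicle wells and -100% = peptide control; nearly all actives have a fitted effect of over 45% in size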
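AMA1 (3D7) with his tag at 25 nM final met compounds first, then biotinylated RON2 peptide at 25 nM; detection used donor plus acceptor beads, 10 µg/mL apiece, read by AlphaScreen after 30 min at room temperature.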
Shiga toxin inh – A qHTS for Small Molecule Inhibitors of Shiga Toxin; Vero cells, Shiga toxin protein synthesis inhibition reporter; 290,000 compounds, 9.2% hits; inhibition, % at 38.7 µM; in the data active means inhibition mostly above about 28%, no sharp cut-off; inactive means mostly below about 43%; further: 0% is about no effect
AmpC detergent – qHTS Inhibitors of AmpC Beta-Lactamase (assay with detergent). P00811. AmpC hydrolysis of nitrocefin, absorbance 480 nm, 0.01% Triton. Potency, µM (top dose mostly 114 µM), for inactives: top-dose activity change, negative = inhibition, actives largely listed as inhibitors. 370,000 compounds, 0.041% hits;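 further: potency means the concentration at half of the fitted maximal effect; 0% = no-compound wells and -100% = no-enzyme wells; nearly all actives have a fitted effect of over 25% in size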
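AmpC (5.3 nM in the dispensed reagent) in 20 mM phosphate pH 7.0 with 0.01% (detergent screen) or 0.0001% Triton X-100 was preincubated with compounds for 15 min at room temperature. Nitrocefin was then added from an 800 uM solution, and hydrolysis was followed at 480 nm.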
Active calls of the source: *; u = inconclusive; x = no result given. Unless noted, the call rests on the fitted dose curve; in most records, active means well fitted curve in the direction sought with a large enough effect; inconclusive means small, poorly fitted or top-dose-only effect, or another doubt; inactive means no such curve, though single readings can be large; an effect the other way counts as inactive or inconclusive.

SMILES	CHX counter	AmpC no deterg	SARS PLP yeast	AMA1-RON2 inh	Shiga toxin inh	AmpC detergent
O=C(CSc1ccc(-c2cccc([N+](=O)[O-])c2)nn1)NCc1ccccc1	-1.6	-19.1%	-9.4%	7.0%	-5.5	u
CCCNC(=O)COC(=O)c1n[nH]c2ccccc12	1.1	-11.2%	3.9%	2.0%	23.0	3.9%
COc1cccc(N=Cc2c(O)c3ccccc3oc2=O)c1	21.3*	-26.9%	-0.3%	16.7%	34.5	1.0%
COc1ccccc1CC(=O)NNC(=O)c1ccco1	-2.0	-16.1%	-1.0%	-13.0%	3.5	-11.8%
O=C(NCCc1c[nH]c2ccccc12)c1cnc2n(c1=O)CCS2	30.5*	-19.3%	-10.4%	2.3%	58.8*	u
COc1ccccc1C(=O)Nc1cc(C)on1	44.8*	-8.3%	-6.5%	-8.0%	x	-2.4%
Cc1cc(C)cc(NC(=O)Nc2ccc3c(c2)CCC3)c1	-2.9	-15.7%	3.6%	0.0%	-1.9	-4.5%
Cc1ccc(S(=O)(=O)N(C)c2ccc(OCC(=O)Nc3nc(-c4ccccc4)cs3)cc2)cc1	6.9	2µM*	5.7%	8.7%	13.5	-8.5%
O=Cc1ccc(OCc2ccc3ccccc3c2)cc1	54.1*	-26.2%	1.2%	2.6%	x	-14.0%
COc1ccc(-n2ncc(C(=O)Nc3cccc(C(F)(F)F)c3)c2C2CCN(C(=O)OC(C)(C)C)CC2)cc1	x	x	x	x	x	2.0%
CC1CCCCC1NC(=O)c1ccco1 (centres undefined)	x	-11.4%	2.2%	-2.2%	x	-13.3%
O=C(/C=C/c1cccs1)N1CCCC1	15.8*	-20.4%	-2.4%	-10.2%	46.3*	2.9%
Cc1ccc(Cl)cc1NC(=O)CSc1nc(C)c(C)c(C)c1C#N	x	x	x	x	x	0.9%
O=c1oc(Nc2ccccc2F)nc2ccccc12	33.6*	-17.2%	6.3%	19.3%	52.5*	4.4%
O=C(Nc1ccccc1F)c1ccc2c(Cl)c3c(nc2c1)CCC3	x	x	x	x	x	-5.8%
CCOC(=O)Cn1c(=O)oc2cc(S(=O)(=O)N3CCn4c3nc3ccccc34)ccc21	-2.2	22.4µM*	1.5%	-10.1%	7.0	-10.6%
Cc1cc(Cl)nc(Cl)c1C(=O)NCc1ccc(Cl)cc1	-2.5	-7.8%	-2.1%	4.3%	-2.0	4.4%
COc1ccc(C(C(=O)NC2CCCC2)N(C(=O)c2ccco2)c2cccc(C(C)=O)c2)cc1OC (centres undefined)	-7.6	24.5%	0.9%	-6.8%	2.1	-3.1%
Cc1c(C(=O)OCC(=O)NC(C)c2ccccc2)oc2ccccc12 (centres undefined)	9.7	-9.9%	-0.9%	-2.0%	-2.1	3.5%
C/C(=N\NC(=O)c1ccc(Cl)c(Cl)c1)c1cccc(NC(=O)C(C)C)c1	36.0	-29.1%	-2.9%	0.0%	29.3	2.6%
O=C(C1CCN(c2nnc(-n3cccc3)s2)CC1)N1CCCCC1	20.4*	36.0%	-3.2%	2.3%	20.4	-7.3%
COc1cccc2c(=O)n(CC(=O)Nc3ccccc3)ccc12	6.6	50.1µM*	2.2%	-4.4%	11.0	-10.9%
Cc1nn(C(C)C(=O)NC2CC2)c(=O)c2nn(-c3ccccc3)c(C)c12 (centres undefined)	-6.3	-4.2%	2.0%	1.8%	-5.8	-5.2%
CCOC(=O)N1CCN(S(=O)(=O)c2ccc(C(=O)N(CCN(CC)CC)c3nc4c(C)cccc4s3)cc2)CC1	0.9	1.1%	-2.5%	-1.4%	-3.0	4.9%
